Laboratory results taken from PubChem BioAssay AID2391 (Southern Research Specialized Biocontainment Screening …, 2010).
About 410 (0.13%) of roughly 310,000 compounds were called active. Not shown: some 2% with an inconclusive outcome. Only a sample is shown. Entries with a potency or affinity are not part of this list. Values without a mark were called inactive. No rule for the calls is given here.

Assay: RSV antiviral activity via CPE protection, HEp-2 cells, primary 10 µM value included (AID 2391)
Conditions: RSV-induced CPE inhibition, at 10 µM, hits give high values

SMILES	CPE inhibition [%]
O=C(OC(C(=O)NC1CCCC1)c1ccccc1F)c1ccco1 (stereo not drawn)	0.45
Nc1cc(=O)[nH]c(SCC(=O)N2N=C(c3ccc(Cl)cc3)CC2c2ccco2)n1 (stereo not drawn)	7.31
CCn1c(=O)n(CC(=O)Nc2ccc(F)cc2)c(=O)c2ccccc21	2.36
CC(=O)OC[C@H]1O[C@@H](Sc2cccc3cccnc23)[C@H](OC(C)=O)[C@@H](OC(C)=O)[C@@H]1OC(C)=O	1.39
O=C(NC1CC2CCCC(C1)N2C(=O)Nc1ccccc1)C1CC1 (stereo not drawn)	1.59
O=C(COC(=O)/C=C/c1ccc(C(F)(F)F)cc1)NCC1CCCO1 (stereo not drawn)	-1.68
Cc1sc2nc3c(C(=O)N4CCCC4)cc(C(=O)c4ccccc4O)cn3c(=O)c2c1C	1.18
CCOC(=O)c1sc2nc3c(SCC(=O)O)cc(C(=O)c4ccccc4O)cn3c(=O)c2c1C	11.9
O=C(Nc1ccncc1)c1c(Cl)cccc1Cl	0
Cc1c(C)c2c(OCC(=O)N3CCC[C@H]3C(=O)O)cc3c(c2oc1=O)CCC(C)(C)O3	0.96
O=C(Nc1ccc(Cl)c(C(F)(F)F)c1)[C@@H]1CC=C[C@@H]2CCN(Cc3ccccc3)C(=O)[C@@H]21	2.53
O=C(Nc1ccc(Cl)c(C(F)(F)F)c1)[C@@H]1CC=C[C@@H]2CCN(Cc3ccc(Cl)c(Cl)c3)C(=O)[C@@H]21	7.28
COc1ccc(OC)c(Nc2nc3nonc3nc2N2CCCCC2)c1	1.59
O=C(CCCOc1ccc(Cl)cc1Cl)Nc1ccc(O)cc1C(=O)O	0.3
O=C(Cc1cccc2ccccc12)Nc1ccc(O)cc1C(=O)O	2.4
O=C(COc1ccc2ccccc2c1)Nc1cccc(C(=O)Nc2ccccc2C(=O)O)c1	20.8
COc1cc(NC(=O)CCCOc2ccc(Cl)cc2Cl)c(C(=O)O)cc1OC	6.77
O=C(Cc1ccccc1C(=O)O)Nc1cccc2ccccc12	1.4
COc1ccccc1NC(=O)COc1ccc2ccccc2c1	4.1
Cc1ccc(Cl)cc1N(C(=O)c1csnn1)C(C(=O)NC1CCCC1)c1ccco1 (stereo not drawn)	1.87
O=C(CN1C(=O)NC2(CCCCCC2)C1=O)Nc1ccc2c(c1)CCC2	2.7
O=C(NCC(c1ccco1)N1CCCCC1)c1ccc(NS(=O)(=O)c2ccc(F)cc2)cc1 (stereo not drawn)	3.02

SMILES	CPE inhibition [%]
COc1ccc(-c2noc(CN3CCN(c4ccccc4)CC3)n2)cc1	-0.23
Cc1cccc(NC(=O)c2ccc(S(=O)(=O)N3CCCC3)cc2)c1C	1.87
CC(OC(=O)c1cccn1C)C(=O)Nc1ccc2c(c1)OCO2 (stereo not drawn)	2.62
CCN(CC(=O)Nc1ccc(Br)cc1)C(=O)c1nc2nc(C)cc(C)n2n1	1.87
CC(C)(C)N1C(=O)c2ccc(C(=O)Nc3cc(C(=O)O)cc(C(=O)O)c3)cc2C1=O	0.7
COC(=O)c1cccc(NC(=O)c2ccc3c(c2)C(=O)N(C(C)(C)C)C3=O)c1	9.97
CCCOC(=O)Cn1cnc2scc(-c3ccc(C)cc3)c2c1=O	0.39
COc1ccc(N=C2C(=Nc3ccc(OC)cc3)N(c3ccc(OC)cc3)C(=S)N2c2ccccc2)cc1	0.02
COc1ccc(N=C2C(=Nc3ccc(OC)cc3)N(c3ccc(OC)cc3)C(=S)N2C)cc1	0.37
Cc1coc2c1c(C)cc1oc(=O)c(Cc3ccccc3)c(C)c12	1.6
COC(=O)Cc1c(C)c2c(O)cc(C)cc2oc1=O	6.65
Cc1c(CC(=O)N2CCN(C(=O)C3COc4ccccc4O3)CC2)c(=O)oc2cc(O)ccc12 (stereo not drawn)	0.83
Cc1cc(OC(C(=O)O)c2ccccc2)c2c(C)c(Cc3ccccc3)c(=O)oc2c1 (stereo not drawn)	11.6
Cc1cc(O)c2c(C)c(CC(=O)N3CCN(C(=O)C4COc5ccccc5O4)CC3)c(=O)oc2c1 (stereo not drawn)	6.34
CCOC(=O)Cc1c(C)c2ccc(N(CC)CC)cc2oc1=O	57.9
C=CCN(CC(=O)Nc1c(C)cccc1CC)C(=O)SCCC	0.77
Cc1[nH]c(C)c(S(=O)(=O)Nc2ccc(OC(F)(F)F)cc2)c1C(=O)N1CCCCC1	1.31
C#CCOc1nc2c(c(=O)n(C)c(=O)n2C)n1Cc1ccccc1	6.97
CCc1ccc(-c2cc(C(=O)N3N=C(C(F)F)CC3(O)C(F)F)c3ccccc3n2)cc1 (stereo not drawn)	-3.61
CC1c2cc3c(cc2CCN1C(=O)c1cccc(F)c1)OCCCO3 (stereo not drawn)	2.63
CCCCc1ncc(CN2CCC(n3nccc3NC(=O)c3ccccc3Cl)CC2)[nH]1	0.19
Cc1ccc(N2NC(=O)/C(=C/c3ccc(-c4ccc(Cl)c(C(=O)O)c4)o3)C2=O)cc1	0.38

SMILES	CPE inhibition [%]
O=C(O)c1cc(-c2ccc(/C=C3\NC(=O)N(c4ccccc4)C3=O)o2)ccc1Cl	4.99
Cc1cccnc1NC(=O)c1ccc(OCc2c(C)noc2C)cc1	1.6
CCOc1ncccc1C(=O)Nc1nc(C(C)(C)C)cs1	0.68
CC(C)(C)c1csc(NC(=O)c2cccnc2Cl)n1	1.36
COc1ccc(CC2(CO)CCN(Cc3ccc(OC(F)(F)F)cc3)CC2)cc1	13.9
COc1ccccc1NC(=O)Nc1nc(CC(=O)Nc2ccc(OC)c(OC)c2)cs1	-1.37
Cc1cc(OCc2cc(C(=O)N(C)CCOc3ccccc3)no2)cc(C)c1Cl	13.7
O=C(NCc1ccccc1Cl)C1CCCN(S(=O)(=O)c2cccc3nonc23)C1 (stereo not drawn)	0.66
O=C(NCc1ccc(Cl)cc1)C1CCN(S(=O)(=O)c2cccc3nonc23)CC1	5.35
COc1ccccc1CNC(=O)C1CCCN(S(=O)(=O)c2cccc3nonc23)C1 (stereo not drawn)	0.88
COc1ccc(CNC(=O)C2CCN(S(=O)(=O)c3cccc4nonc34)CC2)cc1	0.73
O=C(NNC(=O)C12CC3CC(CC(C3)C1)C2)c1ccccn1	1.78
C/C(CC(=O)Nc1cc(C)ccn1)=N\NC(=O)C(=O)NC(C)C	-0.96
CC12CCC(O)CC1=CCC1C2CCC2(C)C1CCC21CCC(=O)O1 (stereo not drawn)	7.71
CC(=O)C1[C@H](N(C)C)CC2C3CC=C4CC(O)CC[C@]4(C)C3CC[C@@]21C (stereo partly drawn)	0.54
CCN(CC)S(=O)(=O)c1ccc(N2C(=O)CC2(/C=C/c2ccccc2)C(=O)NC2CCCC2)cc1 (stereo not drawn)	4.54
Cc1c(Cl)ccc2c(C(=O)NCCCn3nccc3C)cc(-c3ccccn3)nc12	13.8
Cc1nnc(NC(=O)CSc2ccc(-c3cccnc3)nn2)s1	2.73
Cn1c(COc2nnc(-c3ccc(Cl)cc3)c3ccccc23)nc2ccccc21	5.55
Cc1nnc(OCc2nc3ccccc3n2C)c2ccccc12	6.77
CCC(CC)c1nnc(NC(=O)c2c(C)nn(Cc3ccccc3Cl)c2C)s1	10.8
CC(=O)Nc1ccc(NC(=O)c2c(C)nn(Cc3ccccc3Cl)c2C)cc1	1.12

SMILES	CPE inhibition [%]
COc1ccc(-c2nc(N=Nc3ccc(O)cc3)n[nH]2)cc1	9.37
CN(C)S(=O)(=O)c1cc(NC(=O)CN2CCN(c3ccc(O)cc3)CC2)ccc1Cl	0.75
COc1cccc(-c2cc3nc(-c4ccccc4)cc(N4CCCC(O)C4)n3n2)c1 (stereo not drawn)	14.1
OC1CCN(c2cc(-c3ccccc3)nc3cc(-c4ccc(F)cc4)nn23)CC1	5.15
C=CCOC(=O)C(C#N)c1nc2ccccc2nc1N1CCN(c2ccccc2OC)CC1 (stereo not drawn)	0.49
C/C(=N\O)c1ccc2[nH]ccc2c1	5.17
CC(=O)Nc1ccc2[nH]ccc2c1	-0.73
COc1ccc(OC)c(NC(=O)c2cccc(S(=O)(=O)N(Cc3ccccc3)c3ccccc3OC)c2)c1	2.42
Cc1nc2ccc(N=NC3=C(O)CC(C)(C)CC3=O)cc2s1	2.75
COc1ccccc1OCCn1cc(C=O)c2ccccc21	-0.05
O=C(NC(Cc1c[nH]c2ccccc12)C(=O)N1CCOCC1)c1cccs1 (stereo not drawn)	-0.02
O=C(NC(Cc1c[nH]c2ccccc12)C(=O)N/N=C/c1ccc(Br)cc1)c1cccs1 (stereo not drawn)	-2.58
O=C(Nc1ccc(F)c([N+](=O)[O-])c1)c1cccs1	4.17
O=C(NC(Cc1c[nH]c2ccccc12)C(=O)O)c1cccs1 (stereo not drawn)	-1.85
O=C(NC(Cc1c[nH]c2ccccc12)C(=O)N/N=C/c1cccc2ccccc12)c1cccs1 (stereo not drawn)	18.5
COC(=O)C(Cc1c[nH]c2ccccc12)NC(=O)c1cccs1 (stereo not drawn)	1.21
CC1(C)CC(=O)c2cc(C(=O)NC3CCSC3=O)c(=O)n(-c3ccc(Cl)cc3)c2C1 (stereo not drawn)	0.72
O=S(=O)(Nc1ccccc1)c1cccc2nsnc12	1.2
CCc1ccc(N2CC(C(=O)OCC(=O)NNC(=O)c3ccccc3)CC2=O)cc1 (stereo not drawn)	1.46
COc1cccc(NC(=O)C(NCC(C)(C)CN(C)C)c2ccccc2)c1 (stereo not drawn)	1.08
CC1(C)Cc2cccc(C(=O)Nc3ccc(Cl)cc3)c2O1	13.1
CC1CCN(C(=O)COC(=O)Cc2c[nH]c3ccccc23)CC1	-0.07
